Source: PubChem BioAssay (Tox21)
Records with an inconclusive call do not appear. Calls of active or inactive are those of the source. The call rests on the fitted dose curve; in most records, active means well fitted cell-killing curve with a large enough effect in the repeat runs; inconclusive means weak or mixed curves, or effect the other way; inactive means flat fitted curve, though single readings scatter.

assay: qHTS RealTime-Glo MT Cell Viability Assay in HEK293 cells - 24 hour (AID 1224886); conditions: RealTime-Glo luminescence; series mostly up to 76.8 µM; activity change, negative = cytotoxicity: at the top concentration; further: nearly all actives have a fitted effect of over 50% in size; on activity change, negative = cytotoxicity: top concentration of the series differs between compounds
Summary of the method: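 Tox21 10K qHTS, HEK293, 600 cells/well, RealTime-Glo reagent co-dispensed with cells; 5 h preincubation, compound by pintool, 37 C, luminescence at 0–40 h.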
On the % scale 0 is the no-effect control and ±100 the full control effect; potency means the concentration at half of the fitted maximal effect.

Structure (SMILES) | activity change, negative = cytotoxicity | Potency
O=C(O)CCN(C1(C(=O)NO)CCCC1)S(=O)(=O)c1ccc(Oc2ccc(F)cc2)cc1 | 13.6% (inactive) | 
CCCCN(CCCC)CC(O)c1cc(Cl)cc2c1-c1ccc(Cl)cc1/C2=C/c1ccc(Cl)cc1 (stereo unspecified) | -19.4% [at 35.3 µM] (inactive) | 
CC/C=C\CCCCCO | 5.18% (inactive) | 
C#C[C@]1(OC(C)=O)CC[C@H]2[C@@H]3CCC4=C[C@@H](OC(C)=O)CC[C@@H]4[C@H]3CC[C@@]21C |  | 21.3 µM (active)
C#C[C@]1(OC(C)=O)CC[C@H]2[C@@H]3CCC4=C/C(=N/O)CC[C@@H]4[C@H]3CC[C@@]21CC |  | 23.9 µM (active)
CCOC(=O)c1ccc(C2CCC(NC[C@H](O)COc3ccc(O)c(NS(C)(=O)=O)c3)CC2)cc1 (stereo partly specified) |  | 20.2 µM (active)
CC(C)=CCNc1ncnc2c1ncn2[C@@H]1O[C@H](CO)[C@@H](O)[C@H]1O | -22% [at 35.3 µM] (inactive) | 
COc1ccc2c(c1)c(CC(=O)OC/C=C(\C)CC/C=C(\C)CCC=C(C)C)c(C)n2C(=O)c1ccc(Cl)cc1 | -14.8% [at 35.3 µM] (inactive) | 
CCc1oc2ccccc2c1C(=O)c1cc(I)c(O)c(I)c1 | -14.4% [at 35.3 µM] (inactive) | 
C=CC(=O)OCCOC(=O)C=C |  | 43.6 µM (active)
CCCCCCCCCCC[C@@H](C[C@@H]1OC(=O)[C@H]1CCCCCC)OC(=O)[C@H](CC(C)C)NC=O |  | 8.49 µM (active)
COc1cccc(OC)c1C(=O)O | 5.8% (inactive) | 
C=C(C)C(=O)OCCCCCCCCCC | 16.8% (inactive) | 
CCCCC(CC)COC(=O)CCCCC(=O)OCc1ccccc1 (stereo unspecified) | 2.76% (inactive) | 
OCCN1CCN(CCCN2c3ccccc3Sc3ccc(C(F)(F)F)cc32)CC1 |  | 23.9 µM (active)
Cl[Si](Cl)(c1ccccc1)c1ccccc1 | -5.95% (inactive) | 
